Test results: PubChem BioAssay (EPA / NIEHS)
Some compounds were tested as several samples or in several runs, with calls that do not always agree. The source made the active and inactive calls. The calls were made as follows: active = hit-call score of the fitted dose curve at least 0.9, where 1 is the maximum; inactive = score below 0.9.

Experiment: ATG_GATA_CIS: Attagene CIS-FACTORIAL HepG2 Assay for human GATA Binding Protein (AID 2282944)
Settings: HepG2 GATA cis-element reporter, Attagene multiplex mRNA; actives raise or lower the signal
Experimental: ATG_CIS is a cell-based, multiplexed-readout assay that uses HepG2, a human liver cell line, with measurements taken at 24 hours after chemical dosing in a 24-well plate.ATG_GATA_CIS is one of 52 assay component(s) measured or calculated from the ATG_CIS assay. It is designed to make measurements of mRNA induction, a form of inducible reporter, as detected with fluorescence intensity signals by Reverse transcription polymerase chain reaction (RT-PCR) and Capillary electrophoresis technology.Data from the assay component ATG_GATA_CIS was analyzed into 1 assay endpoint. This assay endpoint, ATG_GATA_CIS, was analyzed with bidirectional fitting relative to DMSO as the negative control and baseline of activity. Using a type of inducible reporter, measures of mRNA for gain or loss-of-signal activity can be used to understand the reporter gene at the transcription factor-level as they relate to the gene GATA1. Furthermore, this assay endpoint can be referred to as a primary readout, because this assay has produced multiple assay endpoints where this one serves a reporter gene function. To generalize the intended target to other relatable targets, this assay endpoint is annotated to the dna binding intended target family, where the subfamily is GATA proteins.
Human liver HepG2 cells are transiently transfected with multiple reporter transcription units (MRTUs) in 6-well plates using FuGene 6 reagent (Roche; 3 ml FuGene/1 mg DNA). The MRTU constructs are regulated by a cis-regulating element (promoter). […] A major difference between the CIS and TRANS system is that in CIS activities of endogenous TFs are measured, whereas the TRANS assay evaluates changes in activities of exogenous, chimeric NR-Gal4 proteins. […] At the end of 24 hour incubation, total RNA was isolated using TriZol reagent (Invitrogen). The isolated RNA is then reverse-transcribed using oligo(dT) primer and Mo-MLV reverse transcriptase (Invitrogen) with DNAse I (Ambion) treatment for 30 min. The one-tenth of the produced cDNA was amplified by PCR using Taq DNA polymerase (Invitrogen) and two reporter sequence-specific primers. The PCR products were fluorescently labeled by primer extension with 6-arboxyfluorescein (6-FAM) 5'-labeled reporter sequence-specific primer (2 min at 95 C, 20 s at 68 C and 10 min at 72 C) and these products were digested with 5U of HpaI (New England Biolabs) for 2h at 37 C. The fragments were purified using Qiaquick PCR columns (Qiagen), analyzed on an ABI 3130xL genetic analyzer (Applied Biosystems) with peak positions identified by using a set of X-rhodamine (ROX)-labeled MapMarker1000 molecular weight standards (BioVentures). The raw capillary electrophoresis data was processed using Attagraph software (Attagene).

Row | Compound | AC50 | outcome
1 | C=C(c1ccc(C(=O)O)cc1)c1cc2c(cc1C)C(C)(C)CCC2(C)C | 35.6 µM (active) | inactive
2 | O=C1Cc2ccccc2N1c1c(Cl)cccc1Cl | – | inactive
3 | CC1=NN(c2ccccc2)C(=O)C1 | – | inactive
4 | CC(C)(c1ccc(Oc2ccc(N)cc2)cc1)c1ccc(Oc2ccc(N)cc2)cc1 | – | inactive
5 | O=C(C=C(O)C(F)(F)F)C(F)(F)F | – | inactive
6 | CCOCCOCC | – | inactive
7 | CCCCCc1ccc(O)cc1 | – | inactive
8 | Cc1cc(C(=C2C=CC(=Nc3ccc(S(=O)(=O)O)cc3)C=C2)c2ccc(Nc3ccc(S(=O)(=O)O)cc3)cc2)cc(S(=O)(=O)O)c1N | – | inactive
9 | O=S(=O)(c1ccc(OCc2ccccc2)cc1)c1ccccc1O | 55.4 µM (active) | –
10 | O=S(=O)(O)c1ccc2cc(O)ccc2c1 | – | inactive
11 | Cc1ccc(C(=O)c2ccccc2)cc1 | – | inactive
12 | Clc1ccc(Nc2nnc(Cc3ccncc3)c3ccccc23)cc1 | – | inactive
13 | NNc1nc(-c2ccc([N+](=O)[O-])cc2)cs1 | – | inactive
14 | C[N+](C)(CCCNS(=O)(=O)CCC(F)(F)C(F)(F)C(F)(F)C(F)(F)C(F)(F)C(F)(F)F)CC(=O)[O-] | – | inactive
15 | CC[N+](CC)(CC)Cc1ccccc1 | – | inactive
16 | CN(CCO)S(=O)(=O)C(F)(F)C(F)(F)C(F)(F)C(F)(F)C(F)(F)C(F)(F)C(F)(F)C(F)(F)F | – | inactive
17 | Oc1cccc2c(O)cccc12 | – | inactive
18 | COC1=CC(=O)C[C@@H](C)[C@]12Oc1c(Cl)c(OC)cc(OC)c1C2=O | – | inactive
19 | C=CC(C)(CCC=C(C)C)OC(C)=O (stereo not given) | – | inactive
20 | CCCCCCCCC1CCC(=O)O1 (stereo not given) | – | inactive

Row | Compound | AC50 | outcome
21 | O=CC(F)(F)C(F)(F)C(F)(F)F | – | inactive
22 | CCCCCCc1ccc(N)cc1 | – | inactive
23 | O=C(Nc1cccc([N+](=O)[O-])c1)c1cc2ccccc2cc1O | – | inactive
24 | O=C(O)c1cccc(C(=O)O)n1 | – | inactive
25 | O=C(O)CCC(F)(F)C(F)(F)C(F)(F)C(F)(F)C(F)(F)F | – | inactive
26 | CCO[Si](CCC1CCC2OC2C1)(OCC)OCC (stereo not given) | – | inactive
27 | O=C(O)CN(CCCN(CC(=O)O)CC(=O)O)CC(=O)O | – | inactive
28 | FC1(F)C=CC(F)(F)C1(F)F | – | inactive
29 | C=CC(F)(F)C(F)(F)C(F)(F)C(F)(F)F | – | inactive
30 | CC(C)C=O | – | inactive
31 | CC1=CC(=O)c2ccccc2C1=O | – | inactive
32 | NNC(=O)CCCCC(=O)NN | – | inactive
33 | O=S(=O)(O)C(F)(F)C(F)(F)C(F)(F)C(F)(F)C(F)(F)C(F)(F)C(F)(F)C(F)(F)C(F)(F)C(F)(F)F | – | inactive
34 | C=Cc1ccc(O)c(OC)c1 | – | inactive
35 | Cn1sccc1=O | – | inactive
36 | CCOC=C(C(=O)OCC)C(=O)OCC | – | inactive
37 | CCc1cccc(CC)c1NC(=O)C(=O)O | – | inactive
38 | O=C(CC(=O)C(F)(F)C(F)(F)C(F)(F)F)c1cccs1 | – | inactive
39 | Cc1cc(C(C)(C)C)c(O)c(C(C)(C)C)c1 | – | inactive
